Assay outcomes: PubChem, The Scripps Research Institute Molecular Screening Center
hgDAF-12 ag = activates the H. glycines DAF-12 receptor ligand-binding domain; actives 1.8% (n = 370,000); AID 687014; HEK293 GAL4-hgDAF12 UAS-luciferase reporter, agonist luminescence; normalized to butyrate control; activation, % at 6.8 µM;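 active means activation above a cutoff set at the mean of all screened compounds plus 3 SD, cut at about 10% in these data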
DAX1 inh-1 = inhibitors of human orphan nuclear receptor DAX1 (NR0B1) | inhibition, % at 6.75 µM | actives 0.99% (n = 340,000) | P51843 | HEK293 Gal4-DAX1 luciferase reporter, luminescence;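 active means inhibition above the mean over all tested compounds plus 3 SD, cut at about 4.2% in these data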;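 further: inhibition shows as a rise in luminescence from relieved DAX1 repression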
AHR act = activates the human aryl hydrocarbon receptor; P35869; AHR-responsive luciferase reporter cells, luminescence; activation, % at 5 µM; actives 2.5% (n = 320,000); in the data active means activation above about 47%
DAX1 inh-2 = DAX1 (NR0B1) inhibition, primary screen; HEK293T StAR-luciferase reporter, SF-1/DAX-1 repression relief; inhibition, % at 6.8 µM; actives 1.1% (n = 370,000); AID 652010;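 active means inhibition above the mean over all tested compounds plus 3 SD, cut at about 3.6% in these data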;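 further: higher inhibition means more luminescence from relief of DAX-1 repression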
hcDAF12 agonist = H. contortus DAF-12 activation, primary screen. actives 1.4% (n = 370,000). HEK293 hcDAF-12 lit1-tk-luc reporter, luminescence; 0% DMSO, 100% Δ7-dafachronic acid. activation, % at 6.8 µM;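 active means activation above the mean of all tested compounds plus 3 SD, cut at about 5.5% in these data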
ssDAF12 agonist = activators of S. stercoralis DAF-12 nuclear receptor; HEK293 ssDAF-12/GRIP1 lit1-tk-luc reporter, luminescence; % of 3 µM dafachronic acid response; actives 1% (n = 370,000); activation, % at 6.8 µM;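 active means activation above the mean over all tested compounds plus 3 SD, cut at about 0.9% in these data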
AHR act cf = confirmation of human aryl hydrocarbon receptor activators | shares compounds with AHR act | human cells, AHR-responsive luciferase reporter, luminescence | activation, % at 9 µM | actives 87% (n = 2,300); in the data active means activation above about 49%;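 further: HepG2 hepatoma cells carrying a DRE-driven firefly luciferase reporter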
PXR act counter = counter-screen for AHR activators: human PXR activators | shares compounds with AHR act | AID 434939 | actives 88% (n = 2,300) | activation, % at 11.6 µM | cell-based PXR reporter, luciferase luminescence; in the data active means activation above about 11%;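 further: human hepatoma DPX-2 cells expressing full-length human PXR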
Target sequence (O75469 whole entry, looked up): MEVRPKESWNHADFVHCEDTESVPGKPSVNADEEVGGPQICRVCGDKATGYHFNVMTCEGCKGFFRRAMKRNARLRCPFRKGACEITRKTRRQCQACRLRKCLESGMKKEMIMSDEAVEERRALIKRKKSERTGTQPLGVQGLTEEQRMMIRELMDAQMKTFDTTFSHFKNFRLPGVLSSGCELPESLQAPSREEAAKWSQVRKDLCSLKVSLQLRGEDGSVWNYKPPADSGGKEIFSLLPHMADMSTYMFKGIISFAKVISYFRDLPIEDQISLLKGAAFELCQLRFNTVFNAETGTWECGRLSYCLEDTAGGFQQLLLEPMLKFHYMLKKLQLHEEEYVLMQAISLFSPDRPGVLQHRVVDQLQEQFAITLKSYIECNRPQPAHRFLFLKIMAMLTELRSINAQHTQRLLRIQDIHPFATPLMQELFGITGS
Large screens that a line does not name were inactive (follow-up assays come after a bar, where shown). Most compounds without a hit are left out; they make up all but 5.7% or so of the library.

CC1=C(C(=O)N2CCCCCC2)CC(CC(=O)NCCCCc2ccccc2)C(=O)N1Cc1ccccc1 (stereo not drawn)	none (no result: DAX1 inh-1, AHR act)
O=C(CSc1n[nH]c(-c2ccccc2Br)n1)NCCN1C(=O)CSC1=O	none
Cc1cnc(NC(=O)Cc2ccc(Br)cc2)s1	none
COc1cc2c(cc1NC(=O)c1cc(-c3ccncc3)nc3ccccc13)oc1ccccc12	AHR act 82.7 | AHR act cf 71.2 | PXR act counter 13.1
CN(C)CC1CCCCC1OC(=O)c1ccc(S(=O)(=O)N(C)c2ccccc2)cc1 (stereo not drawn)	none
O=C(NNC(=O)c1ccccc1-n1cccc1)c1ccccc1	AHR act 80.6 | AHR act cf 93.1 | PXR act counter 12.2
Brc1ccc(-c2noc(COc3ccc4ccccc4c3)n2)o1	none
O=C(c1ccccc1)N1CCC2CCN(CCc3ccccc3)CC21 (stereo not drawn)	none (no result: DAX1 inh-1, AHR act)
O=c1oc2ccc3ccccc3c2cc1-c1nnc(-c2ccccc2)o1	none
Cc1cc(C)nc(NC2=NCC(=O)N2c2ccccc2)n1	none
CC(=O)OCC=C1CCC2C3CC(C)C4=CC(=O)CCC4(C)C3C(O)CC12C (stereo not drawn)	none (no result: AHR act)
NS(=O)(=O)c1ccc(N/N=C/C=C/c2ccccc2[N+](=O)[O-])cc1	AHR act 82.2 | AHR act cf inactive | PXR act counter 25.4
O=C(NCc1ccco1)C(Cc1ccccc1)N1C(=O)c2ccccc2C1=O (stereo not drawn)	AHR act 112, hcDAF12 agonist 6.3 | AHR act cf 93 | PXR act counter 66
OCCOCCn1c(CCNc2nc(-c3ccc(F)cc3)cs2)nc2cc(C(F)(F)F)ccc21	AHR act 91 | AHR act cf 50 | PXR act counter 27
CCn1c(C)c(C(C)=O)c(N2CCN(c3ccc(OC)cc3)CC2)nc1=S	AHR act 86 | AHR act cf inactive | PXR act counter 26
Cc1cnc(C(=O)Nc2cccc(-c3nnc4n3CCCCC4)c2)cn1	none
Cc1ccc2oc(-c3cccc(NC(=O)c4ccc(Br)o4)c3C)nc2c1	none
CCSc1ncc(/C=N/Nc2ccccc2)n1C	AHR act 89 | AHR act cf 145 | PXR act counter 49
O=C(NC(=S)NCCc1ccccn1)c1ccccc1	AHR act 99.9 | AHR act cf 62.3 | PXR act counter 12.2
CCOC(=O)CSc1nc2cc3c(cc2cc1C)OCO3	none
O=[N+]([O-])c1cccn2cc(-c3ccc(Br)cc3)nc12	AHR act 107 | AHR act cf 214 | PXR act counter 17
N#Cc1c(-c2ccccc2)cc2nc3ccccc3n2c1N	DAX1 inh-1 4.3, AHR act 85 | AHR act cf 88 | PXR act counter 31
CC(C)Oc1ccc(S(=O)(=O)N2CCOCC2)cc1NC(=O)c1ccc(Cl)c(S(=O)(=O)N2CCOCC2)c1	none (no result: AHR act)
CCN(CC)S(=O)(=O)c1ccc(NC(=O)COC(=O)CNS(=O)(=O)/C=C/c2ccccc2)cc1	none
CC(C)(C)c1cnnn1-c1ccc(/C=N/Nc2ccc([N+](=O)[O-])cc2)cc1	AHR act 83 | AHR act cf 55 | PXR act counter 35
Cc1ccc(N(CC(=O)N2CCCCCC2)S(C)(=O)=O)c(C)c1	none (no result: AHR act)
COc1ccc(-c2[nH]c(-c3ccc(C)cc3)nc2SCC(=O)NCc2ccco2)cc1OC	AHR act 120.6 | AHR act cf 84.8 | PXR act counter 12.4
Nc1cc(=O)[nH]c(SCC(=O)NNC(=O)c2ccccc2)n1	none
O=C(Nc1ccc(Cl)cc1)Nc1ccon1	AHR act 97.0 | AHR act cf 75.8 | PXR act counter 14.4
Cc1sc2ncnc(N[C@@H](CCC(=O)O)C(=O)O)c2c1C	none
CCOc1ccccc1-c1nnc(CS(=O)(=O)c2ccccc2)o1	none
Cc1nnc(SCC(=O)Nc2cc(C(C)(C)C)nn2-c2ccccc2)s1	none
Nc1c(C(=O)c2ccc(Cl)cc2)oc2ccccc12	hgDAF-12 ag 12.2, AHR act 113.3, ssDAF12 agonist 1.8 | AHR act cf 169.0 | PXR act counter 16.4
Cc1cc(Br)cn2c(Cc3cccc(F)c3)c(-c3ccco3)nc12	none (no result: DAX1 inh-1, AHR act)
COc1cc(C(=O)NCCCNc2ccc([N+](=O)[O-])cc2)cc(OC)c1OC	none
Cc1cccc(C(=O)Nc2ccnc(-c3ccncc3)n2)c1	AHR act 99 | AHR act cf 48 | PXR act counter inactive
O=C(Nc1ccc(Cl)cc1)c1csc(Cc2ccccc2)n1	AHR act 85 | AHR act cf inactive | PXR act counter inactive
O=C(N/N=C\c1ccccc1)c1ccccc1-n1cccc1	AHR act 92.3, ssDAF12 agonist 1.2 | AHR act cf 110.6 | PXR act counter 37.8
CC(CN1C(C)CCCC1C)OC(=O)c1ccc(Cl)cc1Cl (stereo not drawn)	none
CC(=O)Nc1ccc(N=Nc2ccccc2)cc1[N+](=O)[O-]	none (no result: DAX1 inh-1, AHR act)
O=C(c1ccc(Cl)cc1)N1CCc2c([nH]c3ccccc23)C1C(F)(F)F (stereo not drawn)	none
COc1ccc(C(=O)N2CCC(C)(C(=O)NS(=O)(=O)C3CC3)C2)cc1F (stereo not drawn)	none (no result: DAX1 inh-1, AHR act)
CCOCCc1nnc(NC(=O)c2ccc(OC)c(OC)c2)s1	AHR act 115 | AHR act cf 81
O=C1NC[C@H](CCCCN2CCN(CC3CCCCC3)C(=O)C2=O)N(CC2CCCCC2)C1=O	none (no result: DAX1 inh-1, AHR act)
Oc1ccc(Br)cc1-c1cc(-c2ccco2)[nH]n1	none
CC(C)CC1C(=O)N(Cc2cn(CCC3OCCO3)nn2)CCS(=O)(=O)N1Cc1ccc(-c2cccc(N(C)C)c2)cc1 (stereo not drawn)	none (no result: AHR act)
[O-]C(=C(C(=S)Nc1cccc2ccccc12)[n+]1ccccc1)c1ccc2c(c1)OCCO2	none (no result: hgDAF-12 ag, AHR act, DAX1 inh-2, hcDAF12 agonist, ssDAF12 agonist)
Cc1ccc2ncccc2c1NC(=S)NC(=O)c1ccccc1	AHR act 86.1 | AHR act cf 125.5 | PXR act counter 37.0
COCCCn1nnnc1SCC(=O)Nc1nc2ccccc2s1	AHR act 112.3 | AHR act cf 101.4 | PXR act counter 61.5
CCn1c(SCC(=O)Nc2ccc3c(c2)OCO3)nc2ccccc21	AHR act 93 | AHR act cf inactive | PXR act counter 82
CN1CCC(=NNC(=O)C(=O)NC(C)(C)C)CC1	none
c1ccc(OCCOc2ncnc3sccc23)cc1	AHR act 137.6 | AHR act cf 121.4 | PXR act counter 45.0
COc1cc(OC)cc(C(=O)N[C@H](C(=O)OCC(=O)Nc2cccnc2Cl)C(C)C)c1	none
N#C/C(=C(\O)c1cc(Cl)sc1Cl)c1nc2ccccc2[nH]1	AHR act 89 | AHR act cf 161 | PXR act counter 13
COCc1cc(=O)[nH]c(Nc2nc3ccccc3o2)n1	AHR act 130 | AHR act cf 74 | PXR act counter 19
